# Tests used:
# Assay in all cases: SPOT peptide array binding signal intensity (averaged, normalized) (arbitrary units (background-subtracted, floor 0; scale differs between SH3 domains)); higher = stronger binding of the SH3 domain to the peptide
# AgAbp1 = biological target: AgAbp1
# Method in brief: (§1)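 SH3 domains from four yeast species were expressed as GST fusions in E. coli BL21(DE3) and purified on glutathione Sepharose. Each was incubated at 10 μg/ml overnight at 4°C in TBS-based blocking buffer on cellulose membranes bearing synthetic 15-mer peptides, in which serines replaced cysteines. Bound protein was detected with anti-GST antibody, an HRP anti-mouse secondary and luminol, then imaged and quantified with Genespotter. The binding signal is the normalized, background-subtracted spot intensity averaged over replicates, in arbitrary units that are not the same from one domain to another.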
# AgBbc1 = biological target: AgBbc1
# Method in brief: as §1
# AgBem1-D1 = biological target: AgBem1-D1
# Method in brief: as §1
# AgBzz1-D1 = biological target: AgBzz1-D1
# Method in brief: as §1
# AgBzz1-D2 = biological target: AgBzz1-D2
# Method in brief: as §1
# AgCyk3 = biological target: AgCyk3
# Method in brief: as §1
# AgFus1 = biological target: AgFus1
# Method in brief: as §1
# AgHof1 = biological target: AgHof1
# Method in brief: as §1
# AgHse1 = biological target: AgHse1
# Method in brief: as §1
# AgLsb1 = biological target: AgLsb1
# Method in brief: as §1
# AgLsb4 = biological target: AgLsb4
# Method in brief: as §1
# AgMyo5 = biological target: AgMyo5
# Method in brief: as §1
# AgNbp2 = biological target: AgNbp2
# Method in brief: as §1
# AgRvs167 = biological target: AgRvs167
# Method in brief: as §1
# AgSho1 = biological target: AgSho1
# Method in brief: as §1
# AgSla1-D1-D2 = biological target: AgSla1-D1-D2
# Method in brief: as §1
# AgSla1-D3 = biological target: AgSla1-D3
# Method in brief: as §1
# CaAbp1-D1 = biological target: CaAbp1-D1
# Method in brief: as §1
# CaAbp1-D2 = biological target: CaAbp1-D2
# Method in brief: as §1
# CaBbc1 = biological target: CaBbc1
# Method in brief: as §1
# CaBem1-D1 = biological target: CaBem1-D1
# Method in brief: as §1
# CaBzz1-D1 = biological target: CaBzz1-D1
# Method in brief: as §1
# CaBzz1-D2 = biological target: CaBzz1-D2
# Method in brief: as §1
# CaCyk3 = biological target: CaCyk3
# Method in brief: as §1
# CaFus1 = biological target: CaFus1
# Method in brief: as §1
# CaHof1 = biological target: CaHof1
# Method in brief: as §1
# CaHse1 = biological target: CaHse1
# Method in brief: as §1
# CaLsb1 = biological target: CaLsb1
# Method in brief: as §1
# CaLsb4 = biological target: CaLsb4
# Method in brief: as §1
# CaMyo5 = biological target: CaMyo5
# Method in brief: as §1
# CaNbp2 = biological target: CaNbp2
# Method in brief: as §1
# CaRvs167 = biological target: CaRvs167
# Method in brief: as §1
# CaRvs167-3 = biological target: CaRvs167-3
# Method in brief: as §1
# CaSho1 = biological target: CaSho1
# Method in brief: as §1
# CaSla1-D1-D2 = biological target: CaSla1-D1-D2
# Method in brief: as §1
# CaSla1-D3 = biological target: CaSla1-D3
# Method in brief: as §1
# ScAbp1 = biological target: ScAbp1
# Method in brief: as §1
# ScBbc1 = biological target: ScBbc1
# Method in brief: as §1
# ScBem1-D1 = biological target: ScBem1-D1
# Method in brief: as §1
# ScBzz1-D1 = biological target: ScBzz1-D1
# Method in brief: as §1
# ScBzz1-D2 = biological target: ScBzz1-D2
# Method in brief: as §1
# ScCyk3 = biological target: ScCyk3
# Method in brief: as §1
# ScFus1 = biological target: ScFus1
# Method in brief: as §1
# ScHof1 = biological target: ScHof1
# Method in brief: as §1
# ScHse1 = biological target: ScHse1
# Method in brief: as §1
# ScLsb1 = biological target: ScLsb1
# Method in brief: as §1
# ScLsb2 = biological target: ScLsb2
# Method in brief: as §1
# ScLsb3 = biological target: ScLsb3
# Method in brief: as §1
# ScLsb4 = biological target: ScLsb4
# Method in brief: as §1
# ScMyo3 = biological target: ScMyo3
# Method in brief: as §1
# ScMyo5 = biological target: ScMyo5
# Method in brief: as §1
# ScNbp2 = biological target: ScNbp2
# Method in brief: as §1
# ScPex13 = biological target: ScPex13
# Method in brief: as §1
# ScRvs167 = biological target: ScRvs167
# Method in brief: as §1
# ScSho1 = biological target: ScSho1
# Method in brief: as §1
# ScSla1-D1-D2 = biological target: ScSla1-D1-D2
# Method in brief: as §1
# ScSla1-D3 = biological target: ScSla1-D3
# Method in brief: as §1
# SpAbp1-D1 = biological target: SpAbp1-D1
# Method in brief: as §1
# SpBbc1 = biological target: SpBbc1
# Method in brief: as §1
# SpBzz1-D1 = biological target: SpBzz1-D1
# Method in brief: as §1
# SpBzz1-D2 = biological target: SpBzz1-D2
# Method in brief: as §1
# SpCyk3 = biological target: SpCyk3
# Method in brief: as §1
# SpHof1 = biological target: SpHof1
# Method in brief: as §1
# SpHof1-2 = biological target: SpHof1-2
# Method in brief: as §1
# SpHof1-3 = biological target: SpHof1-3
# Method in brief: as §1
# SpHse1 = biological target: SpHse1
# Method in brief: as §1
# SpLsb1 = biological target: SpLsb1
# Method in brief: as §1
# SpLsb4 = biological target: SpLsb4
# Method in brief: as §1
# SpMyo1 = biological target: SpMyo1
# Method in brief: as §1
# SpNbp2 = biological target: SpNbp2
# Method in brief: as §1
# SpPex13 = biological target: SpPex13
# Method in brief: as §1
# SpRvs167 = biological target: SpRvs167
# Method in brief: as §1
# SpSla1-D1-D2 = biological target: SpSla1-D1-D2
# Method in brief: as §1
# SpSla1-D3 = biological target: SpSla1-D3
# Method in brief: as §1
binder,measurement,setting,value
VPKEPAPAPPPEPDM,SPOT peptide array binding signal intensity,AgAbp1,≤ 0
same,SPOT peptide array binding signal intensity,AgBbc1,0.5
same,SPOT peptide array binding signal intensity,AgBem1-D1,≤ 0
same,SPOT peptide array binding signal intensity,AgBzz1-D1,≤ 0
same,SPOT peptide array binding signal intensity,AgBzz1-D2,7
same,SPOT peptide array binding signal intensity,AgCyk3,≤ 0
same,SPOT peptide array binding signal intensity,AgFus1,4.75
same,SPOT peptide array binding signal intensity,AgHof1,3.88
same,SPOT peptide array binding signal intensity,AgHse1,8
same,SPOT peptide array binding signal intensity,AgLsb1,≤ 0
same,SPOT peptide array binding signal intensity,AgLsb4,≤ 0
same,SPOT peptide array binding signal intensity,AgMyo5,520
same,SPOT peptide array binding signal intensity,AgNbp2,12
same,SPOT peptide array binding signal intensity,AgRvs167,0.167
same,SPOT peptide array binding signal intensity,AgSho1,3.75
same,SPOT peptide array binding signal intensity,AgSla1-D1-D2,≤ 0
same,SPOT peptide array binding signal intensity,AgSla1-D3,0.75
same,SPOT peptide array binding signal intensity,CaAbp1-D1,≤ 0
same,SPOT peptide array binding signal intensity,CaAbp1-D2,≤ 0
same,SPOT peptide array binding signal intensity,CaBbc1,≤ 0
same,SPOT peptide array binding signal intensity,CaBem1-D1,1.5
same,SPOT peptide array binding signal intensity,CaBzz1-D1,42.8
same,SPOT peptide array binding signal intensity,CaBzz1-D2,2.75
same,SPOT peptide array binding signal intensity,CaCyk3,≤ 0
same,SPOT peptide array binding signal intensity,CaFus1,39
same,SPOT peptide array binding signal intensity,CaHof1,≤ 0
same,SPOT peptide array binding signal intensity,CaHse1,2.12
same,SPOT peptide array binding signal intensity,CaLsb1,≤ 0
same,SPOT peptide array binding signal intensity,CaLsb4,≤ 0
same,SPOT peptide array binding signal intensity,CaMyo5,180
same,SPOT peptide array binding signal intensity,CaNbp2,37
same,SPOT peptide array binding signal intensity,CaRvs167,≤ 0
same,SPOT peptide array binding signal intensity,CaRvs167-3,3.25
same,SPOT peptide array binding signal intensity,CaSho1,3.5
same,SPOT peptide array binding signal intensity,CaSla1-D1-D2,9
same,SPOT peptide array binding signal intensity,CaSla1-D3,≤ 0
same,SPOT peptide array binding signal intensity,ScAbp1,≤ 0
same,SPOT peptide array binding signal intensity,ScBbc1,≤ 0
same,SPOT peptide array binding signal intensity,ScBem1-D1,≤ 0
same,SPOT peptide array binding signal intensity,ScBzz1-D1,≤ 0
same,SPOT peptide array binding signal intensity,ScBzz1-D2,21
same,SPOT peptide array binding signal intensity,ScCyk3,≤ 0
same,SPOT peptide array binding signal intensity,ScFus1,≤ 0
same,SPOT peptide array binding signal intensity,ScHof1,≤ 0
same,SPOT peptide array binding signal intensity,ScHse1,7.25
same,SPOT peptide array binding signal intensity,ScLsb1,≤ 0
same,SPOT peptide array binding signal intensity,ScLsb2,≤ 0
same,SPOT peptide array binding signal intensity,ScLsb3,≤ 0
same,SPOT peptide array binding signal intensity,ScLsb4,≤ 0
same,SPOT peptide array binding signal intensity,ScMyo3,1170
same,SPOT peptide array binding signal intensity,ScMyo5,779
same,SPOT peptide array binding signal intensity,ScNbp2,10.5
same,SPOT peptide array binding signal intensity,ScPex13,≤ 0
same,SPOT peptide array binding signal intensity,ScRvs167,≤ 0
same,SPOT peptide array binding signal intensity,ScSho1,≤ 0
same,SPOT peptide array binding signal intensity,ScSla1-D1-D2,3.5
same,SPOT peptide array binding signal intensity,ScSla1-D3,6.5
same,SPOT peptide array binding signal intensity,SpAbp1-D1,≤ 0
same,SPOT peptide array binding signal intensity,SpBbc1,1.12
same,SPOT peptide array binding signal intensity,SpBzz1-D1,≤ 0
same,SPOT peptide array binding signal intensity,SpBzz1-D2,0.25
same,SPOT peptide array binding signal intensity,SpCyk3,≤ 0
same,SPOT peptide array binding signal intensity,SpHof1,≤ 0
same,SPOT peptide array binding signal intensity,SpHof1-2,6.38
same,SPOT peptide array binding signal intensity,SpHof1-3,20.2
same,SPOT peptide array binding signal intensity,SpHse1,1.5
same,SPOT peptide array binding signal intensity,SpLsb1,≤ 0
same,SPOT peptide array binding signal intensity,SpLsb4,≤ 0
same,SPOT peptide array binding signal intensity,SpMyo1,670
same,SPOT peptide array binding signal intensity,SpNbp2,21
same,SPOT peptide array binding signal intensity,SpPex13,≤ 0
same,SPOT peptide array binding signal intensity,SpRvs167,≤ 0
same,SPOT peptide array binding signal intensity,SpSla1-D1-D2,8
same,SPOT peptide array binding signal intensity,SpSla1-D3,8.5

# Reference: the supplement of paper PMC4466140
